Results on four molecules are retold here after PubChem BioAssay (EPA / NIEHS).

Where “and” joins values, the source holds several entries; their conditions need not be identical. Identical values can stand only once. Records with an inconclusive call do not appear. A structure can be active in one record and inactive in another. Calls of active or inactive are those of the source. How the source made its calls, unless noted: active means hit-call score of the fitted dose curve at least 0.9, where 1 is the maximum; inconclusive means response in the unintended direction; inactive means score below 0.9.

Read-out in test [1]: Signal transducer and activator of transcription 3 (Homo sapiens) (UniProt P40763)
Put plainly: LTEA_HepaRG_STAT3: Life Technologies and Expression Analysis (LTEA) Assay for Signal transducer and activator of transcription (STAT3) using HepaRG (AID 2283529; active means hit-call score of the fitted dose curve at least 0.9, where 1 is the maximum; inactive means score below 0.9). As to conditions: mRNA level, 48 h; actives raise or lower the signal. A digest of the protocol: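 Differentiated HepaRG cells, serum-free induction medium, dosed 48 h in duplicate, 8 half-log concentrations from 100 uM in 0.5% DMSO. STAT3 mRNA by qRT-PCR, normalised to ACTB, GAPDH, POLR2A; bidirectional fit versus DMSO.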

Read-out in test [2]: solute carrier (SLCO1B1), SLCO1B1 (gene 10599)
Put plainly: LTEA_HepaRG_SLCO1B1: Life Technologies and Expression Analysis (LTEA) Assay for solute carrier (SLCO1B1) using HepaRG (AID 2283530; active means hit-call score of the fitted dose curve at least 0.9, where 1 is the maximum; inactive means score below 0.9). As to conditions: mRNA level, 48 h; actives raise or lower the signal. A digest of the protocol: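 SLCO1B1 transcript read by qRT-PCR (Fluidigm arrays), normalized to three housekeeping genes, after 48 h chemical exposure of HepaRG cells; bidirectional concentration-response fitting versus 0.5% DMSO baseline. Eight-point half-log series, maximum 100 uM.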

Read-out in test [3]: sulfotransferase 2A1 (SULT2A1), SULT2A1 (gene 6822)
As to the kind of experiment: LTEA_HepaRG_SULT2A1: Life Technologies and Expression Analysis (LTEA) Assay for sulfotransferase 2A1 (SULT2A1) using HepaRG (AID 2283531; active means hit-call score of the fitted dose curve at least 0.9, where 1 is the maximum; inactive means score below 0.9). As to conditions: mRNA level, 48 h; actives raise or lower the signal. In a few lines: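 HepaRG, 48 h chemical exposure, 8-pt half-log curve from 100 uM in 0.5% DMSO, duplicates. Readout: TaqMan qRT-PCR of SULT2A1 mRNA, housekeeping-normalized. Bidirectional fit vs DMSO baseline.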

Read-out in test [4]: Transforming Growth Factor (TGFA), TGFA (gene 7039)
As to the kind of experiment: LTEA_HepaRG_TGFA: Life Technologies and Expression Analysis (LTEA) Assay for Transforming Growth Factor (TGFA) using HepaRG (AID 2283532; active means hit-call score of the fitted dose curve at least 0.9, where 1 is the maximum; inactive means score below 0.9). As to conditions: mRNA level, 48 h; actives raise or lower the signal. A digest of the protocol: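 Differentiated HepaRG cells exposed 48 hours in serum-free induction medium, 0.5% DMSO vehicle, 8-point half-log series from 100 uM, in duplicate. TGFA mRNA by TaqMan qRT-PCR, normalised to ACTB, GAPDH, POLR2A; bidirectional fit versus DMSO.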

Read-out in test [5]: Transforming Growth Factor (TGFB1), TGFB1 (gene 7040)
Put plainly: LTEA_HepaRG_TGFB1: Life Technologies and Expression Analysis (LTEA) Assay for Transforming Growth Factor (TGFB1) Transporter using HepaRG (AID 2283533; active means hit-call score of the fitted dose curve at least 0.9, where 1 is the maximum; inactive means score below 0.9). As to conditions: mRNA level, 48 h; actives raise or lower the signal. In a few lines:
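qRT-PCR readout of TGFB1 transcript in HepaRG lysates, normalized to three housekeeping genes; gain or loss of signal fitted relative to 0.5% DMSO vehicle. Exposure: 48 h, 8-point curve from 100 uM, duplicate wells.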

Read-out in the next test: TIMP1, TIMP1 (gene 7076)
As to the kind of experiment: LTEA_HepaRG_TIMP1: Life Technologies and Expression Analysis (LTEA) Assay for TIMP1 using HepaRG (AID 2283534; active means hit-call score of the fitted dose curve at least 0.9, where 1 is the maximum; inactive means score below 0.9). As to conditions: mRNA level, 48 h; actives raise or lower the signal. In a few lines: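 HepaRG, 48 h exposure, 8-pt half-log series from 100 uM in 0.5% DMSO, duplicates; TIMP1 transcript by Fluidigm qRT-PCR, housekeeping-normalized; bidirectional curve fit vs DMSO baseline.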

Read-out in test [6]: Tumor necrosis factor receptor 1 (TNFRSF1A), TNFRSF1A (gene 7132)
Put plainly: LTEA_HepaRG_TNFRSF1A: Life Technologies and Expression Analysis (LTEA) Assay for Tumor necrosis factor receptor 1 (TNFRSF1A) using HepaRG (AID 2283535; active means hit-call score of the fitted dose curve at least 0.9, where 1 is the maximum; inactive means score below 0.9). As to conditions: mRNA level, 48 h; actives raise or lower the signal. In a few lines: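 HepaRG, 48 h plating then 48 h chemical exposure, serum-free induction media; 8-pt CRC from 100 uM, half-log, 0.5% DMSO vehicle, duplicates. Readout: TaqMan qRT-PCR (Fluidigm), housekeeping-gene normalized; bidirectional fit vs DMSO.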

Read-out in test [7]: Thyroid Hormone Responsive (THRSP), THRSP (gene 7069)
As to the kind of experiment: LTEA_HepaRG_THRSP: Life Technologies and Expression Analysis (LTEA) Assay for Thyroid Hormone Responsive (THRSP) using HepaRG (AID 2283536; active means hit-call score of the fitted dose curve at least 0.9, where 1 is the maximum; inactive means score below 0.9). To be noted: mRNA level, 48 h; actives raise or lower the signal. In a few lines:
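Differentiated HepaRG cells treated 48 h in serum-free induction medium with 8 half-log concentrations up to 100 uM (0.5% DMSO), duplicates. THRSP mRNA by TaqMan qRT-PCR normalised to ACTB, GAPDH, POLR2A; bidirectional fit versus DMSO.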

Read-out in test [8]: Cellular tumor antigen p53 (Homo sapiens) (UniProt P04637)
Put plainly: LTEA_HepaRG_TP53: Life Technologies and Expression Analysis (LTEA) Assay for Tumor Protein P53 (TP53) using HepaRG (AID 2283537; active means hit-call score of the fitted dose curve at least 0.9, where 1 is the maximum; inactive means score below 0.9). To be noted: mRNA level, 48 h; actives raise or lower the signal. In a few lines: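 Read-out is TP53 transcript level by microfluidic qRT-PCR, normalised to three housekeeping genes and fitted bidirectionally against DMSO. Human HepaRG cells received compounds for 48 h, highest concentration 100 uM.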

Read-out in test [9]: UDP glucuronosyltransferase (UGT1A1), UGT1A1 (gene 54658)
As to the kind of experiment: LTEA_HepaRG_UGT1A1: Life Technologies and Expression Analysis (LTEA) Assay for UDP glucuronosyltransferase (UGT1A1) using HepaRG (AID 2283538; active means hit-call score of the fitted dose curve at least 0.9, where 1 is the maximum; inactive means score below 0.9). To be noted: mRNA level, 48 h; actives raise or lower the signal. A digest of the protocol:
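HepaRG cells, 0.5% DMSO vehicle, 48 h exposure in serum-free induction medium to 8-point half-log series topping at 100 uM, in duplicate. UGT1A1 mRNA by Fluidigm qRT-PCR, normalized to ACTB/GAPDH/POLR2A; bidirectional fit versus DMSO.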

Read-out in test [10]: UDP glucuronosyltransferase (UGT1A6), UGT1A6 (gene 54578)
As to the kind of experiment: LTEA_HepaRG_UGT1A6: Life Technologies and Expression Analysis (LTEA) Assay for UDP glucuronosyltransferase (UGT1A6) using HepaRG (AID 2283539; active means hit-call score of the fitted dose curve at least 0.9, where 1 is the maximum; inactive means score below 0.9). As to conditions: mRNA level, 48 h; actives raise or lower the signal. In a few lines: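 qRT-PCR readout of UGT1A6 mRNA (normalized to ACTB/GAPDH/POLR2A) in differentiated HepaRG cells after 48 h chemical exposure; 8 concentrations, top 100 uM, half-log steps, 0.5% DMSO. Bidirectional curve fit relative to DMSO baseline.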

Read-out in test [11]: X-box binding protein 1 (XBP1), XBP1 (gene 7494)
Put plainly: LTEA_HepaRG_XBP1: Life Technologies and Expression Analysis (LTEA) Assay for X-box binding protein 1 (XBP1) using HepaRG (AID 2283540; active means hit-call score of the fitted dose curve at least 0.9, where 1 is the maximum; inactive means score below 0.9). As to conditions: mRNA level, 48 h; actives raise or lower the signal. A digest of the protocol: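 HepaRG, 48 h exposure, 8-pt half-log CRC top 100 uM, 0.5% DMSO vehicle, duplicates. Readout: TaqMan qRT-PCR of XBP1 mRNA, housekeeping-normalised (ACTB/GAPDH/POLR2A); bidirectional fit vs DMSO baseline.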

A short description of test [12]: LTEA_HepaRG_LDH_cytotoxicity: Cytotoxicity Assessment in the Life Technologies and Expression Analysis (LTEA) Assay (AID 2283563).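 On AC50: LDH activity released into spent culture medium as a marker of cell death.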 In a few lines: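 HepaRG (human liver line), 48 h exposure, 8-pt half-log series from 100 uM, 0.5% DMSO vehicle, duplicates. Read-out: LDH in spent medium. Positive-direction fit vs DMSO baseline.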
The nature of test [13]: ATG_XTT_Cytotoxicity: Cytotoxicity Assessment in the Attagene TRANS-FACTORIAL HepG2 Assay (AID 2283584). A digest of the protocol: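 XTT readout of cell number in transfected HepG2 cells, 24 h post-dosing; DMSO serves as negative control and baseline, with activity taken as loss of viability signal.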
Test [14] can be described thus: TOX21_p53_BLA_p2_viability: Viability Assessment in the Tox21 HCT-116 p53 Agonism Beta-lactamase Assay, Phase 2 (AID 2283591).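 Further: compound exposure lasted 16 h at 37 °C; actives lower the ATP signal meaning cytotoxicity.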 A digest of the protocol: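 HCT116 p53-bla cells, 4000/well, dosed after 5 h plating (217-fold dilution of DMSO stocks) and incubated 16 h at 37C. Viability taken as cellular ATP by CellTiter-Glo luminescence after 30 min RT; signal loss marks cytotoxicity.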

Test [15] addresses Cellular tumor antigen p53 (Homo sapiens) (UniProt P04637). Put plainly: TOX21_p53_BLA_p2_ratio: Tox21 HCT-116 p53 Agonism Beta-lactamase Assay, Ratio, Phase 2 (AID 2283592). In a few lines:
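In this cell-based reporter format, HCT116 cells were dosed with chemicals delivered from DMSO by 217-fold dilution and incubated 16 h at 37C. Emission at 460 and 530 nm after 2 h CCF4-AM loading provided the ratio, fitted upward versus DMSO.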

A short description of test [16]: TOX21_p53_BLA_p3_viability: Viability Assessment in the Tox21 HCT-116 p53 Agonism Beta-lactamase Assay, Phase 3 (AID 2283593).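 Further: cells exposed to compound for 16 h before reading.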 In a few lines: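 HCT116 cells, 4000/well, dosed 5 h after plating by pin transfer (217-fold dilution from DMSO stock) and incubated 16 h at 37C, 5% CO2. Viability read as ATP luminescence with CellTiter-Glo after 30 min at room temperature.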

Test [17] deals with Cellular tumor antigen p53 (Homo sapiens) (UniProt P04637). Put plainly: TOX21_p53_BLA_p3_ratio: Tox21 HCT-116 p53 Agonism Beta-lactamase Assay, Ratio, Phase 3 (AID 2283596). In a few lines:
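HCT116 p53-bla cells (4000/well) given compound in DMSO (217-fold dilution) after 5 h, incubated 16 h at 37C. CCF4-AM substrate 2 h at room temperature; 460/530 nm emission ratio, gain fitted against DMSO.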

The nature of test [18]: TOX21_p53_BLA_p4_viability: Viability Assessment in the Tox21 HCT-116 p53 Agonism Beta-lactamase Assay, Phase 4 (AID 2283597).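 Further: hits lower the luminescence signal meaning cytotoxicity.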 A digest of the protocol: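 We seeded HCT116 p53 reporter cells at 4000/well and waited 5 h. We then added compounds in DMSO at a 217-fold dilution and incubated for 16 h. Viability was read as CellTiter-Glo luminescence after 30 min at RT.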
Read-out in test [19]: succinate dehydrogenase complex iron sulfur subunit B (SDHB), SDHB (gene 6390)
As to the kind of experiment: LTEA_HepaRG_SDHB: Life Technologies and Expression Analysis (LTEA) Assay for succinate dehydrogenase complex iron sulfur subunit B (SDHB) using HepaRG (AID 2283528; active means hit-call score of the fitted dose curve at least 0.9, where 1 is the maximum; inactive means score below 0.9). As to conditions: mRNA level, 48 h; actives raise or lower the signal. In a few lines: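 Readout is SDHB transcript level by qRT-PCR, normalised to three housekeeping genes and fitted bidirectionally against 0.5% DMSO vehicle. Human HepaRG cells were treated for 48 h at up to 100 uM.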

Sequence of Cellular tumor antigen p53 (Homo sapiens) (P04637 whole entry, looked up): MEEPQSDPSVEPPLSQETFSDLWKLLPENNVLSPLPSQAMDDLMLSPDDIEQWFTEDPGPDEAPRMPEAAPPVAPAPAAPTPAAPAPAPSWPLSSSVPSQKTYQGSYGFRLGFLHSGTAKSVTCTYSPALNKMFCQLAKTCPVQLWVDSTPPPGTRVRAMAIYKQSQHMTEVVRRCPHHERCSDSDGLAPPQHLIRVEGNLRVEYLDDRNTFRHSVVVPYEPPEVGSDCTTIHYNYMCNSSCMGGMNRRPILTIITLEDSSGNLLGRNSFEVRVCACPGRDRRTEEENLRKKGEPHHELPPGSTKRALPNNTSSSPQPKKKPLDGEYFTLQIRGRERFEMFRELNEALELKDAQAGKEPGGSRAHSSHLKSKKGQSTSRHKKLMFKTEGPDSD
Sequence of Signal transducer and activator of transcription 3 (Homo sapiens) (P40763 whole entry, looked up): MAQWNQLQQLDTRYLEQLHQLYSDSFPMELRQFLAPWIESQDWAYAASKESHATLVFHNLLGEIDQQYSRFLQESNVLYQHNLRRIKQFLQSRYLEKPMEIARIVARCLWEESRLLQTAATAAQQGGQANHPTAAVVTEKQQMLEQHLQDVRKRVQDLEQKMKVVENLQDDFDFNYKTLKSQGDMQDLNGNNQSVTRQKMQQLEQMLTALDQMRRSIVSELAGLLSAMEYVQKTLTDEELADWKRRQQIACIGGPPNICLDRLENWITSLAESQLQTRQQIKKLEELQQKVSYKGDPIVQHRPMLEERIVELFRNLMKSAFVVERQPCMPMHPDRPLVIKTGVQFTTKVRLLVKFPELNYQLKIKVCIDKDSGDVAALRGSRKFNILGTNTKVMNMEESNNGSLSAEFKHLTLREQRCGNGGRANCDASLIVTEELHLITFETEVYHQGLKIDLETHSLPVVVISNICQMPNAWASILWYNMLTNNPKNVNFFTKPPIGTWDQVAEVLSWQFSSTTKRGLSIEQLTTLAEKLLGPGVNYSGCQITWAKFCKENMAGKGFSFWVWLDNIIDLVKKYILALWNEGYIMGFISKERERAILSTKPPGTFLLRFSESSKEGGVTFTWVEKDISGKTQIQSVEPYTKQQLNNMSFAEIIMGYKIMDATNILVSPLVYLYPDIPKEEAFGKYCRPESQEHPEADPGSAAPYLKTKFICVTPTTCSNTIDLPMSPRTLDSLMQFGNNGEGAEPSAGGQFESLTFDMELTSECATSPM

With `CC(C)(c1ccccc1)c1ccc(O)cc1`, the outcome in test [1] was “inactive”; in test [2] it was “inactive”; in test [3], “inactive”; in [4], “inactive”; in [5], “inactive”; in the test with TIMP1, TIMP1 (gene 7076), “inactive”. Moreover, the outcome in test [6], in test [8], in test [9], in test [10], in test [11] and in test [13] was inactive. For the same molecule, the molecule was classed as inactive in test [14], in test [15], in [16] and in test [17]. In addition, the AC50 (in general, the midpoint of the concentration-response curve, whichever way the signal moves) in test [7] was 78.2 µM (active); in [12] it was 76.7 µM (active); in test [14], 80.1 µM (active); in test [15], 74 µM (active); in test [18], 71 µM (active) and 65.8 µM (active).
In the case of `Cc1cccc(C)c1N`, the molecule was classed as inactive in [19], in test [1], in [2], in test [3], in test [4] and in test [5]. For the same molecule, the outcome with TIMP1, TIMP1 (gene 7076) is “inactive”; in test [6], “inactive”; in [7] it was “inactive”; in [8] it was “inactive”; in [9], “inactive”; in [10], “inactive”. In addition, the call in [11], in [12], in test [13], in test [15], in test [17] and in test [18] was inactive.
Regarding `C1CC2OC2CC1C1CO1` (configuration not stated), the molecule was classed as inactive in test [19], in [1], in test [2], in [3], in [4] and in [5]. Moreover, the outcome in the test with TIMP1, TIMP1 (gene 7076) was “inactive”; in [6], “inactive”; in test [7], “inactive”; in test [8], “inactive”; in test [9], “inactive”; in test [10], “inactive”. The molecule was classed as inactive in [11], in test [12], in test [13], in test [14], in test [15] and in [17]. Moreover, the result in test [18] was inactive.
Take `C[C@]12CCC(=O)C=C1CC[C@@H]1[C@@H]2CC[C@]2(C)C(=O)CC[C@@H]12`: the outcome in [19] was “inactive”; in [1] it was “inactive”; in test [2], “inactive”; in [5], “inactive”; with TIMP1, TIMP1 (gene 7076) it was “inactive”; in test [6] it was “inactive”. Moreover, the outcome in test [8], in test [10], in test [12], in test [13], in test [14] and in [15] was inactive. Moreover, the outcome in test [16], in [17] and in [18] was inactive. Further, the AC50 in [3] is 15.2 µM (active); in test [4] it was 50 µM (active); in [7], 1.39 µM (active); in [9], 13.1 µM (active).
